Rows were chosen to be rich in hits. Some 0.82% of all compounds tested hit in one or more screens of this group.
Yp Topo-I inh: blocks Yersinia pestis topoisomerase I activity; 0.064% of 360,000 active; Y. pestis Topo-I cleavage product accumulation, plate reader; activity, % at 10 µM; in the data active means activity above about 50%, passing the limit was not always enough
Rv3671c inh: inhibitors of M. tuberculosis serine protease Rv3671c; inhibition, % at 5.96 µM; 0.048% of 320,000 active; P9WHR9; in the data active means inhibition above about 38%;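 further: extracellular domain of Rv3671c used as enzyme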
Target sequence (P9WHR9 whole entry, looked up, the tested form may be a part): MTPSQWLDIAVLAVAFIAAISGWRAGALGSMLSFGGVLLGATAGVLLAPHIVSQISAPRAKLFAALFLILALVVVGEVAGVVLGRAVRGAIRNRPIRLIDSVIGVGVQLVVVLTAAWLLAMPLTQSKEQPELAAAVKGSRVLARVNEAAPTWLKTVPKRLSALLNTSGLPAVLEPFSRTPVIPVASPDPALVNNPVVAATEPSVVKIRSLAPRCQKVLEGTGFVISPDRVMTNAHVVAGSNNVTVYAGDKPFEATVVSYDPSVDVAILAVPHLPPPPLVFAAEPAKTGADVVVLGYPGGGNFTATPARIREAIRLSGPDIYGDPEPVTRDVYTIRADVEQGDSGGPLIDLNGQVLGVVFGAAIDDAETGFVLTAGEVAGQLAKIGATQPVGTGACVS
RecA splice inh: blocks M. tuberculosis RecA intein splicing; P9WHJ3; cell-free RecA intein splicing, fluorescence; inhibition, % (test concentration not listed); 0.75% of 290,000 active; AID 2221; in the data active means inhibition above about 30%
FadD28 FP inh: inhibitors of Mycobacterium tuberculosis FadD28 bisubstrate binding. AID 588549. FadD28 bisubstrate probe binding, fluorescence polarization. 0.22% of 360,000 active. inhibition, % at 12.5 µM; in the data active means inhibition above about 8.5%, passing the limit was not always enough
Mtb UGM inh: inhibitors of M. tuberculosis UDP-galactopyranose mutase; P9WIQ1; purified UGM, fluorescence polarization probe displacement; inhibition, % at 10 µM; 0.06% of 320,000 active; in the data active means inhibition above about 10%, passing the limit was not always enough
BioA inh: BioA (M. tuberculosis) enzyme inhibition. purified M. tuberculosis BioA enzyme, plate reader. inhibition, % at 9.99 µM. 0.096% of 360,000 active; in the data active means inhibition above about 40%
Large screens that a line does not name were inactive.

N#Cc1nc(Cc2ccccc2)oc1NCc1cccnc1	none
Cn1cnc(S(=O)(=O)N[C@H]2CC[C@@H](CC(=O)N3CCN(c4ccccc4)CC3)O[C@@H]2CO)c1	none (no result: Yp Topo-I inh, Rv3671c inh, RecA splice inh, FadD28 FP inh, Mtb UGM inh)
CO[C@@H]1CN(C)C(=O)c2ccc(NC(=O)c3cc(C)on3)cc2OC[C@H](C)N(C(=O)C2CC2)C[C@H]1C	none (no result: Yp Topo-I inh, Rv3671c inh, RecA splice inh, FadD28 FP inh, Mtb UGM inh)
CC(=O)N(C)C[C@H]1Oc2ncc(-c3cncnc3)cc2C(=O)N([C@@H](C)CO)C[C@H]1C	none (no result: Yp Topo-I inh, Rv3671c inh, RecA splice inh, FadD28 FP inh, Mtb UGM inh)
COc1ccc(-n2c(-c3ccc(F)cc3)cnc2SCC(=O)NCc2ccco2)cc1	Yp Topo-I inh 51 (no result: BioA inh)
CCOC(=O)CSc1nc2ccccc2c(=O)n1CC1CCCC1	Yp Topo-I inh 58
O=C(C[C@H]1C/C=C\CC[C@H](Cc2ccc(F)cc2)C(=O)O[C@@H](c2ccccc2)CNC1=O)N[C@@H](CO)Cc1ccccc1	Yp Topo-I inh 88.7 (no result: RecA splice inh)
CCCc1[nH]nc2c1C(c1ccccc1OCC)C(C#N)=C(N)O2 (centres undefined)	RecA splice inh 67
CC(C)(C)C1CCc2sc(C(=O)NNC(=O)CCl)cc2C1 (centres undefined)	RecA splice inh 67.3 (no result: Rv3671c inh, Mtb UGM inh)
CCc1c(O)nc(SCC(=O)Nc2nc3ccccc3s2)n(C2CCCCC2)c1=O	FadD28 FP inh 12
CC(C)(C)c1ccc(OCCn2nc(C(=O)O)c3ccccc3c2=O)cc1	Yp Topo-I inh 72
CCNC(=O)C[C@@H]1CC[C@@H]2[C@H](COc3ccc(NC(=O)Nc4c(C)noc4C)cc3C(=O)N2C)O1	none (no result: Yp Topo-I inh, Rv3671c inh, RecA splice inh, FadD28 FP inh, Mtb UGM inh)
COc1cc(OC)cc(C2C(C#N)=C(N)Oc3n[nH]c(-c4cccnc4)c32)c1 (centres undefined)	RecA splice inh 50
CCc1cccc(NC(=O)COC(=O)/C=C/c2cccs2)c1	FadD28 FP inh 20
COc1cc(C(c2c(C(=O)O)[nH]c3ccccc23)c2c(C(=O)O)[nH]c3ccccc23)ccc1OCc1ccccc1	FadD28 FP inh 32.2
Cc1noc(C)c1NC(=O)Nc1ccc2c(c1)C(=O)N([C@@H](C)CO)C[C@@H](C)[C@H](CN(C)C(=O)Nc1ccccc1)O2	none (no result: Yp Topo-I inh, Rv3671c inh, RecA splice inh, FadD28 FP inh, Mtb UGM inh)
O=C(O)c1cc(N/N=C/c2cccc3ccccc23)ccc1Cl	none
Cc1ccc2c(Cl)c(C)c(N3CCCCC3)nc2n1	Yp Topo-I inh 50 (no result: BioA inh)
O=C1C=C(Nc2ccccc2)C(=O)c2ccccc21	none
O=C(C[C@H]1C[C@@H]2c3cc(NC(=O)C4CCC4)ccc3O[C@@H]2[C@@H](CO)O1)NCc1ccc2c(c1)OCO2	none (no result: Yp Topo-I inh, Rv3671c inh, RecA splice inh, FadD28 FP inh, Mtb UGM inh)
CCCc1[nH]nc2c1C(c1ccc(OC)c(Cn3nnc4ccccc43)c1)C(C#N)=C(N)O2 (centres undefined)	RecA splice inh 70
O=C(N/N=C/c1ccc(-c2ccccc2[N+](=O)[O-])o1)[C@H]1C[C@@H]1c1ccccc1	RecA splice inh 42 (no result: BioA inh)
COc1ccc(NC(=O)N(C)C[C@@H]2Oc3cc(C#CCC(C)C)ccc3S(=O)(=O)N([C@H](C)CO)C[C@@H]2C)cc1	none (no result: Yp Topo-I inh, Rv3671c inh, RecA splice inh, FadD28 FP inh, Mtb UGM inh)
O=Cc1s/c(=N\S(=O)(=O)c2ccccc2)n(CCCCl)c1Cl	RecA splice inh 94.6 (no result: Rv3671c inh, Mtb UGM inh, BioA inh)
COc1ccc(Nc2ccccc2N)cc1	none (no result: BioA inh)
CCN(C(=O)COC(=O)c1cc(Cl)ccc1OC)c1c(N)n(Cc2ccccc2)c(=O)[nH]c1=O	Mtb UGM inh 12.2 (no result: RecA splice inh)
O=C(NCCn1cc(SCc2ccccc2)c2ccccc21)c1ccccc1F	Yp Topo-I inh 50.2
Cc1ccc(NS(=O)(=O)c2cc([N+](=O)[O-])ccc2NNC(=S)Nc2cccc(Cl)c2)c(C)c1	FadD28 FP inh 8.6 (no result: BioA inh)
Cc1cccc(N2C(=O)NC(=O)/C(=C/c3cc4c(cc3[N+](=O)[O-])OCO4)C2=O)c1	Mtb UGM inh 11.2 (no result: BioA inh)
CC1CCCCC1NC(=O)NC(=O)COC(=O)c1nccnc1N (centres undefined)	none (no result: RecA splice inh)
COc1ccc(S(=O)(=O)Nc2ccc3c(c2)CC(=O)N([C@@H](C)CO)C[C@@H](C)[C@@H](CN(C)Cc2ccncc2)O3)cc1	none (no result: Yp Topo-I inh, Rv3671c inh, RecA splice inh, FadD28 FP inh, Mtb UGM inh)
CCn1c(=O)c([N+](=O)[O-])c(Cl)c2ccccc21	RecA splice inh 40.7 (no result: BioA inh)
CC(C)NC(=O)N[C@@H]1CC[C@H](CCNC(=O)C2CCOCC2)O[C@@H]1CO	none (no result: Yp Topo-I inh, Rv3671c inh, RecA splice inh, FadD28 FP inh, Mtb UGM inh)
O=C(O)c1cc(NN=C2c3ccccc3-c3ccccc32)ccc1Cl	FadD28 FP inh 15
CCCc1[nH]nc2c1C(c1cccnc1)C(C#N)=C(N)O2 (centres undefined)	none (no result: RecA splice inh)
Cn1c(=O)[nH]c(=O)c2c1nc(N1CCCCC1)n2CCSc1nc2ccccc2o1	none
C[C@H]1CN([C@@H](C)CO)C(=O)c2cc(-c3ccc(F)cc3)cnc2O[C@@H]1CN(C)C(=O)Cc1ccccc1	none (no result: Yp Topo-I inh, Rv3671c inh, RecA splice inh, FadD28 FP inh, Mtb UGM inh)
O=C(O)c1ccccc1Nc1ccccc1C(=O)O	none (no result: Mtb UGM inh)
Cc1nc2ccccc2c2c1C(=O)NC2=O	RecA splice inh 60 (no result: Yp Topo-I inh, FadD28 FP inh, BioA inh)
CN(C)C1C(=O)C(C(N)=O)=C(O)C2(O)C(=O)C3=C(O)c4c(O)cccc4C(C)(O)C3CC12 (centres undefined)	none
Cc1cc(C)c(C#N)c(SCc2[nH]nc3c2C(c2ccc(F)cc2)C(C#N)=C(N)O3)n1 (centres undefined)	RecA splice inh 32 (no result: BioA inh)
Cc1ccc(CNC(=O)CSc2ncc(C(=O)Nc3ccccc3)c(=O)n2C)cc1	none (no result: BioA inh)
CCc1cccc2c(C(=O)COC(=O)c3ccc([N+](=O)[O-])s3)c[nH]c12	FadD28 FP inh 33 (no result: BioA inh)
CC(C)(C)c1csc(NC(=O)c2ccccc2O)n1	none
